# Reference: PubChem BioAssay (NCI)
# About 83,000 compounds went through this panel and 20% of them were active in at least one assay; those are over-represented in the sample as a whole.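 Values shown are percent growth following 48 h exposure of cells in 96-well plates to a single concentration of compound; below 10 was considered active.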 A number with no mark means an inactive call. Activity calls are given as the source filed them.
# Test system: KM12 colon
# Assay: NCI-60 one-dose screen, 48 h (100 = growth as untreated, 0 = no growth, -100 = all killed)
# Settings: 10 µM unless noted
row,SMILES,growth
1,CN1C(=O)C2(SCC(C(=O)NCC(=O)OC(C)(C)C)N2C(=O)C2CCCCC2)c2ccccc21 (centres undefined),101%
2,COc1cc([C@@H]2c3cc4c(cc3C(OC3O[C@@H]5COC(C)O[C@H]5[C@H](O)[C@H]3O)C3COC(=O)[C@@H]32)OCO4)cc(OC)c1O (some centres undefined),42.1%
3,O=[N+]([O-])c1cccc(C2c3ccccc3Oc3ccccc32)c1,86.7%
4,O=c1cc(Cl)[nH]c(=O)[nH]1,105%
5,C=CCOc1ccc(/C(Cl)=N/N=C(\Cl)c2cc(OC)c(OC)c(OC)c2)cc1,67.9%
6,CN(C)c1ccc(/C=c2\s/c(=C\C(=O)C(C)(C)C)[nH]c2=O)cc1,81.9%
7,Cc1ccn2cc(Cc3cc(=O)oc4c3ccc3ccccc34)c(=O)nc2c1,101%
8,Clc1ccc(CN2COc3c(ccc4cccnc34)C2)cc1Cl,7.75% (active)
9,COc1ccccc1N1CCN(CC(O)COc2c(Br)c(Br)c(Br)c3c2OC(C)(C)C3)CC1 (centres undefined),35.7%
10,CCN(CC)CCNC(=O)c1c(C)[nH]c(/C=C2\C(=O)Nc3cc(NC(=O)NC(=O)c4ccc(OC)cc4F)ccc32)c1C,51.5%
11,O=C(CSc1nnc(-c2ccc(Cl)cc2)o1)Nc1ccc(C(=O)/C=C/c2ccccc2)cc1,100%
12,Cn1c2ccccc2c2ssc(=S)c21,99.7%
13,CN(CCNCc1ccccn1)CCNCc1ccccn1,-0.112% (active)
14,Cc1ccc2c(C3C(C#N)=C(N)Oc4cc5ccccc5cc43)cc(=O)oc2c1 (centres undefined),24.1%
15,CNCCCOc1c(Br)cc(CCNC(=O)/C(Cc2ccc(OC)c(Br)c2)=N/O)cc1Br,42.1%
16,COC(OC)C1(c2ccccc2)NC(=O)NC1=O (centres undefined),115%
17,CC(C)(C)OC(=O)NCc1cccc(N=C=S)c1,51.6%
18,Cc1cc(-c2ccccc2)nc2ccccc12,106%
19,O=C(Cn1c2ccccc2c2ccncc21)N/N=C\c1ccc2ccccc2c1,36%
20,CC[C@H]1[C@@H]2C=C[C@@H]3[C@H]4C/C=C\C(=O)NCCC[C@@H]5NC(=O)/C(=C(O)/C=C/[C@@H]4C[C@@H]3[C@H]2C[C@H]1C)C5=O,63.8%

row,SMILES,growth
1,COc1ccc(/C=C/C(=O)c2ccc(Oc3ncnc4ccccc34)cc2)cc1OC,22.6%
2,Cc1cc(N2CCOCC2)nc(N(CCNc2ccnc3cc(Cl)ccc23)Cc2ccco2)n1,44.8%
3,CC(C)(c1ccc(OCC(O)CNCc2ccco2)cc1)c1ccc(OCC(O)CNCc2ccco2)cc1 (centres undefined),82.6%
4,CCC1CN2C(=N1)c1ccccc1-c1cc(Cl)ccc12 (centres undefined),16.7%
5,O=C(Nc1cccc(-n2ccc3c(NC(=O)c4ccccc4)nccc32)c1)c1cccc(C(F)(F)F)c1,-3.3% (active)
6,CCOc1ccc(-n2c(-c3cc(OC)c(OC)c(OC)c3)nnc2-c2ccc(OC)cc2N)cc1,37.8%
7,O=C(COc1ccc(Cl)cc1)N1CCN(Cc2ccc3c(c2)OCO3)CC1,102%
8,C=C1C(=O)O[C@H]2[C@H]1CC/C(COC(=O)c1cccc3ccccc13)=C\CC[C@@]1(C)O[C@@H]21,19.9%
9,O=C(NNC(=O)c1ccc([N+](=O)[O-])cc1)c1ccc([N+](=O)[O-])cc1,105%
10,COc1ccc(-n2c(-c3ccc(NC(=O)CCCl)cc3)nnc2-c2cc(OC)c(OC)c(OC)c2)cc1,15.4%
11,N#Cc1c(N)nc2c(c1N)C(c1ccc(Cl)cc1)C1=C(CCCC1=O)N2c1sc2c(c1C#N)CCCC2 (centres undefined),89.7%
12,CS(=O)(=O)Nc1cccc(-c2ccc3ncnc(Nc4cncc(Cl)c4)c3c2)c1,32.7%
13,COc1cc(C(=O)NNC(=O)c2ccccc2O)cc(OC)c1OC,103%
14,C=C1C(=O)O[C@H]2[C@H]1CC/C(COC(=O)c1cc(OC)c(OC)c(OC)c1)=C\CC[C@@]1(C)O[C@@H]21,54.5%
15,CC(C)(CCN=C(N)Nc1ccccn1)c1ccc(C(F)(F)F)cc1,13.5%
16,O=C(Nc1ccc(-n2cc(-c3ccncc3)c(-c3ccc(O)c(Cl)c3)n2)cc1)c1cc(Cl)cc(Cl)c1,24.3%
17,CCOc1ccccc1C(=O)N1CCN(c2cc(Cl)cc(Cl)c2)CC1,8.79% (active)
18,COc1ccc(/C=N/C2=NNC(C)(c3ccccc3O)N2C(Cc2c[nH]c3ccccc23)C(=O)O)cc1 (centres undefined),13.1%
19,O=C(NCCNc1nccc(-c2c(-c3cccc(O)c3)nc3sccn23)n1)c1ccccc1O,46.7%
